Anthrax LT inh – qHTS Assay for Anthrax Lethal Toxin Internalization; Cells, anthrax lethal toxin internalization, FRET ratio (460/530); AID 912, 2007; hit rate 0.67% among 70,000; Potency, µM (series often up to 40 µM), hits mostly inhibitors; note: nearly all actives have a fitted effect of over 50% in size
AmpC det inh – Promiscuous and Specific Inhibitors of AmpC Beta-Lactamase (assay with detergent) | P00811 | purified AmpC, nitrocefin hydrolysis with detergent | Potency, µM (top dose mostly 28.7 µM) | hit rate 0.09% among 71,000 | AID 584, 2007; active = well fitted curve in the direction sought with a large enough effect; inconclusive = small, poorly fitted or top-dose-only effect
Target sequence (P00811 whole entry, looked up): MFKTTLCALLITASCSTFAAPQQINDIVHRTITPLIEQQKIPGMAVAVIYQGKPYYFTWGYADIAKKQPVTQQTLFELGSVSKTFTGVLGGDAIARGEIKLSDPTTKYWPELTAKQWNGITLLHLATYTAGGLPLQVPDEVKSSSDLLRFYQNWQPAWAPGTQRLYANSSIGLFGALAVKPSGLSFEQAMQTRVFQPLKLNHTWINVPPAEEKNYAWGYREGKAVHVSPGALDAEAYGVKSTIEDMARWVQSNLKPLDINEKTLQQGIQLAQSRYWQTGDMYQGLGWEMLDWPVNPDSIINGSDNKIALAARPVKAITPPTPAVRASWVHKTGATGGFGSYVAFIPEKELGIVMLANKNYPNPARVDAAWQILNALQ
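E. coli AmpC (5.3 nM) in 20 mM phosphate pH 7.0 with 0.01% Triton X-100, preincubated 15 min RT with compound; nitrocefin (2 uL of 800 uM stock) hydrolysis followed by 480 nm absorbance every 20 s over 4 min.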
SmPrx2 inh – Schistosoma Mansoni Peroxiredoxins (Prx2); Schistosoma mansoni peroxiredoxin 2 (Prx2); S. mansoni Prx2 activity coupled to TGR/GSH (TGR is thioredoxin glutathione reductase), NADPH fluorescence loss, qHTS; Potency, µM; hit rate 0.07% among 65,000; AID 448, 2006
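Purified S. mansoni TGR and Prx2 in pH 7.4 phosphate buffer with EDTA and Tween-20 were preincubated with compounds for 15 min. Further NADPH/GSH was added, then a 2.5 mM H2O2 aliquot initiated turnover, followed kinetically by NADPH fluorescence.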
AmpC inh no det – Promiscuous and Specific Inhibitors of AmpC Beta-Lactamase (assay without detergent); Potency, µM (doses to about 28.7 µM); hit rate 1.8% among 71,000; P00811; AmpC nitrocefin hydrolysis, absorbance 480 nm, no detergent; AID 585, 2007
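Enzyme, pH 7.0 phosphate. Compound titrations were pre-incubated with AmpC for 15 min at room temperature before nitrocefin (stock 800 uM) addition; product formation was recorded at 480 nm every 20 s for 4 min.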
Large screens that a line does not name were inactive; [ ] = dose if it differs, or a comment. This is a sample that favours compounds with a hit; in the whole collection about 2.6% have one here. Unless noted, calls come from the whole dose curve.

Cc1ccc(-c2nn3c(C)nnc3s2)cc1NC(=O)COc1ccc(Cl)cc1	none
COC(=O)N[C@H](c1ccccc1)[C@@]1(C)C[C@@H]1[C@@H](C)C(=O)Nc1ccc2ccccc2c1	Anthrax LT inh 10µM
CCCc1cc(C(=O)Nc2sc(C)c(C)c2C(=O)OCC)no1	Anthrax LT inh inconclusive, AmpC inh no det 4µM[single pt active]
COc1cccc(C2c3c(oc4ccccc4c3=O)C(=O)N2CCCN2CCOCC2)c1 (configuration not stated)	AmpC inh no det 4µM[single pt active]
Cc1ccc(C(=O)[C@@H]2[C@@H]3[C@@H](C(=O)[C@@H]4OC[C@H]3O4)[C@@H]3C=Cc4ccccc4N23)cc1	Anthrax LT inh inconclusive
CCCc1cc(C(=O)Nc2sc(C)c(CC)c2C#N)no1	Anthrax LT inh 13µM, AmpC inh no det 4µM[single pt active]
Cc1ccc(-c2nnn(CC(=O)Nc3ccc(S(=O)(=O)N4CCC(C)CC4)cc3)n2)cc1	AmpC inh no det 12.6µM
O[C@@H](COc1cccc2ccccc12)CN1CCOCC1	Anthrax LT inh inconclusive
O=c1cc(-c2ccccc2)oc2c1ccc1ccccc12	Anthrax LT inh 25.1µM
O=C(CSc1nc2ccccc2c(=O)[nH]1)N1CCCCC1	AmpC inh no det 4µM[single pt active]
CCCc1cc(C(=O)Nc2sc3c(c2C#N)CCC3)no1	Anthrax LT inh inconclusive, AmpC inh no det 4µM[single pt active]
CC(C)[C@H](NC(=O)OC(C)(C)C)c1nnc(S(=O)(=O)Cc2c(F)cccc2Cl)o1	AmpC det inh 0.794µM, AmpC inh no det 1.26µM (no result: Anthrax LT inh)
N#Cc1ccccc1-c1ccc2ncnc(NCc3cccs3)c2c1	Anthrax LT inh inconclusive
C[C@]12CC[C@H](O)C[C@@H]1CC[C@H]1[C@H]2CC[C@]2(C)[C@H](C(=O)CO)CC[C@@H]12	Anthrax LT inh inconclusive
O=C(Nc1cnc2ccccc2c1)c1cccnc1	AmpC inh no det 3.98µM[single pt active]
CCCCC[C@@H](O)[C@@H]1C(=O)O[C@@H](C)[C@@H](O)\C=C/C=C\C=C/C=C\C=C(\C)[C@H](O)C[C@H](O)C[C@H](O)C[C@H](O)C[C@H](O)C[C@H](O)C[C@@H]1O	none
Cc1ccc(C2CC(c3ccccc3C)n3nc(N)nc3N2)cc1 (configuration not stated)	AmpC inh no det 4µM[single pt active]
O=C(C1CCCN(S(=O)(=O)c2cccs2)C1)N1CCC(N2CCCCC2)CC1 (configuration not stated)	AmpC inh no det 3.98µM[single pt active]
Cc1nnc(SCC2=C(C(=O)O)N3C(=O)[C@@H](NC(=O)Cn4cnnn4)[C@@H]3SC2)s1	none
O=C(CC1Sc2ncnn2C1=O)Nc1ccc(Br)cc1 (configuration not stated)	Anthrax LT inh inconclusive, AmpC inh no det 5.01µM
CCCc1cc(C(=O)Nc2cccnc2)no1	AmpC inh no det 4µM[single pt active]
O[C@@H]1CC[C@H]2Cc3ccccc3N=C21	none
CCOc1ccc(C2CC(c3ccccc3C)n3nc(N)nc3N2)cc1 (configuration not stated)	none
COc1ccccc1NC(=O)N1CCN(c2ccc3nncn3n2)CC1	AmpC inh no det 3.98µM[single pt active]
CCOC(=O)C(C(C)=O)c1c(Br)c(O)c(O)c2c(C(=O)c3ccc(C)cc3)coc12 (configuration not stated)	Anthrax LT inh inconclusive, AmpC inh no det 6.3µM
COc1cc2c(=O)n(CC3CCCO3)c(=O)n(CC(=O)Nc3ccc(F)cc3F)c2cc1OC (configuration not stated)	AmpC inh no det 4µM[single pt active]
CC(C)(C)OC(=O)N[C@@H](Cc1ccccc1)c1nnc(S(=O)(=O)Cc2cccc(F)c2)o1	Anthrax LT inh 10µM, AmpC det inh 5.01µM, AmpC inh no det 3.98µM
Cc1ccccc1CS(=O)(=O)c1nnc([C@H](CC(C)C)NC(=O)OC(C)(C)C)o1	Anthrax LT inh inconclusive, AmpC det inh 7.94µM, AmpC inh no det 10µM
Cc1cc(-n2c(SCC(=O)NCc3cccs3)nc3n[nH]c(C)c3c2=N)ccc1Cl	Anthrax LT inh 10µM
CC(C)(C)n1nc2c(c1NC(=O)COc1ccc(Cl)cc1)CSC2	Anthrax LT inh inconclusive, AmpC inh no det 13µM
O=C(/C=C/c1c(C(=O)O)[nH]c2cc(Cl)cc(Cl)c12)Nc1ccccc1	none (no result: AmpC det inh, SmPrx2 inh, AmpC inh no det)
O=C(O)C[C@@H](C(=O)O)C1c2ccccc2-c2ccccc21	none
COc1cccc(-n2c(Cc3cc(=O)[nH]c(=O)[nH]3)nnc2SC(C)C)c1	AmpC inh no det 3.98µM[single pt active]
O=C(/C=C\c1ccc(O)c(O)c1)OCCc1ccccc1	Anthrax LT inh inconclusive
CC(C)(C)c1ccc(/C=C/C(=O)Nc2ccc3c(c2)OCCO3)cc1	Anthrax LT inh 3.98µM (no result: AmpC det inh, SmPrx2 inh, AmpC inh no det)
O=C(Nc1ccc2c(c1)OCO2)C1Cc2ccccc2CN1S(=O)(=O)c1cccs1 (configuration not stated)	Anthrax LT inh inconclusive, AmpC inh no det 10µM[single pt active]
CC[C@H](CO)NC(=O)[C@@H]1C=C2c3cccc4[nH]cc(c34)C[C@@H]2N(C)C1	Anthrax LT inh inconclusive
Cc1ccc(S(=O)(=O)N2CCN(C(=O)CSc3nc4ccccc4c(=O)[nH]3)CC2)cc1	none
CC(/C=C/C=C(C)/C=C/C(=O)O)=C\C=C\C=C(C)\C=C\C=C(C)\C=C\C(=O)O	none (no result: SmPrx2 inh)
CCOC(=O)N1CCC(NC(=O)Cn2nc(-c3ccccc3)ccc2=O)CC1	Anthrax LT inh inconclusive
CN(C)c1ccc(C2(c3ccc(N(C)C)cc3)OC(=O)c3cc(N(C)C)ccc32)cc1	Anthrax LT inh inconclusive (no result: SmPrx2 inh)
O=S(=O)(O)c1cc(N=[N+]([O-])c2cc(S(=O)(=O)O)c3ccccc3c2)cc2ccccc12	none
Cl.Cl.Cl.Cl.Cl.Cl.N.N.N.N.NNNNN.NNNNN.O.O.[Ru].[Ru].[Ru]	AmpC inh no det 5µM
NC1=C(O)C(=O)[C@H](c2c[nH]c3ccc(OCc4ccccc4)cc23)O1	Anthrax LT inh inconclusive
Nc1nc(N)c(Cn2ccnc2)c(=O)[nH]1	none
CCCNC[C@H](O)COc1ccccc1C(=O)CCc1ccccc1	none
CC1CCN(S(=O)(=O)c2ccc(NC(=O)Cn3nnc(-c4ccccc4)n3)cc2)CC1	Anthrax LT inh inconclusive
O=C1OC(O)C(C(Cl)Cl)=C1Cl (configuration not stated)	Anthrax LT inh inconclusive (no result: SmPrx2 inh)
Nc1ncnc2c1nc(Br)n2[C@@H]1O[C@H]2COP(=O)(O)O[C@@H]2[C@H]1O	none
CC(C)CC(=O)N1CCN(Cc2cccc(F)c2)CC1	none (no result: SmPrx2 inh)
O=C(Nc1ccc2c(c1)OCO2)C1CCN(S(=O)(=O)c2cccs2)CC1	AmpC inh no det inconclusive
CSc1nnc(Cc2cc(=O)[nH]c(=O)[nH]2)n1-c1cccc(C)c1	none
COC(=O)c1ccc2c(c1)N(C)CCS2	AmpC inh no det 3.98µM[single pt active] (no result: SmPrx2 inh)
Cc1[nH]nc2nc(SCC(=O)NCC3CCCO3)n(-c3ccc(Br)cc3)c(=N)c12 (configuration not stated)	none
Oc1c(CN2CCc3ccccc3C2)cc(Cl)c2cccnc12	Anthrax LT inh inconclusive, AmpC inh no det 2.5µM[single pt active]
